Reference: PubChem BioAssay AID2517 (National Center for Advancing Translational Sciences (NCATS), 2010)
Where “and” joins values, the source holds several entries; their conditions need not be identical. Equal entries are not always repeated. In all, about 350,000 compounds went through this assay and about 1,200 (0.34%) were called active. Inconclusive results (about 3%) are left out. Calls come from the whole dose curve; as a rule, active = well fitted inhibition curve with a large enough effect; inconclusive = small, poorly fitted or top-dose-only effect; inactive = no such curve, though single readings can be large or run the other way. The list comes from a sample in which actives are over-represented; it also holds similar structures and randomly drawn compounds. Where a structure was tested more than once in an assay, its records may differ in their call.

The compounds below were run against DNA repair nuclease/redox regulator APEX1 (Homo sapiens) (UniProt P27695) (assay: qHTS Assay for Inhibitors of the Human Apurinic/apyrimidinic Endonuclease 1 (APE1)). Conditions: recombinant APE1, TAMRA/BHQ-2 abasic DNA cleavage fluorescence; activity change, negative = inhibition: at 65.8 µM (top of the series).
DNA repair nuclease/redox regulator APEX1 (Homo sapiens), sequence (P27695 whole entry, looked up): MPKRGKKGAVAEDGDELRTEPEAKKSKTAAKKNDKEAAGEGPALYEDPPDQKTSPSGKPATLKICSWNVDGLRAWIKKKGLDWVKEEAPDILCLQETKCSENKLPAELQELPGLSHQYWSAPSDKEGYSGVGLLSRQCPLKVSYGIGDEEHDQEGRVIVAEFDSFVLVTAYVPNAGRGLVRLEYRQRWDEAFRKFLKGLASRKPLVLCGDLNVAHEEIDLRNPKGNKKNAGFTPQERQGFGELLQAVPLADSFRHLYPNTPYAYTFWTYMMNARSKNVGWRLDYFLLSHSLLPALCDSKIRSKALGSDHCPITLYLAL
How it was run: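 Measures dequenching upon AP-site incision of a 5'-TAMRA/3'-BHQ-2 THF-containing duplex, 50 nM; human APE1 0.75 nM after 15 min room-temperature exposure to compound; kinetic three-point read at one-minute spacing.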
Note: nearly all actives have a fitted effect of over 55% in size.
Potency is the fitted concentration of half-maximal effect.
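Throughout, for activity change, negative = inhibition: plate controls were vehicle for no effect and reference inhibitor for full effect.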

Row | Structure (SMILES) | activity change, negative = inhibition | Potency
1 | COCCNC(=O)c1snc2ccc(Cl)cc12 | -2.23% (inactive) | –
2 | Cc1ccc(C(=O)NNC(=O)c2ccc3c(c2)OCCO3)cc1 | 42.9% (inactive) | –
3 | C=CCNc1oc(-c2cccnc2)nc1C#N | 24.9% (inactive) | –
4 | CCCCS(=O)(=O)N1C2=NC(C(=O)OC)=C(C(=O)OC)[C@@H]3N(Cc4ccccc4)c4ccccc4[C@]23C[C@H]1C(=O)OC | -4.13% [at 12.4 µM] (inactive) | –
5 | COc1ccc(-c2nn(-c3ccccc3)cc2/C=C2/SC(=S)N(CCCC(=O)O)C2=O)c(C)c1 | – | 29.9 µM (active)
6 | C[N+](C)(CCCCCC[N+](C)(C)CCCN1C(=O)c2cccc3cccc(c23)C1=O)CCCN1C(=O)c2cccc3cccc(c23)C1=O | – | 10 µM (active) and 4.74 µM (active)
7 | OC[C@H]1O[C@@H](n2cnc3c(NC4CCCC4)ncnc32)[C@H](O)[C@H]1O | -5.52% (inactive) | –
8 | COc1ccccc1NC(=O)CSc1nc2sc3c(c2c(=O)n1-c1ccccc1)CCN(C)C3 | 34.8% (inactive) | –
9 | O=c1nc2s/c(=C\c3ccco3)c(=O)n2nc1Cc1ccccc1 | – | 4.47 µM (active)
10 | C=C1C([C@@]2(C)C(OC(C)=O)CC(=O)O[C@@](C)(COC(C)=O)C2CC(=O)OC)C(OC=O)C(OC(=O)C(O)C(C)CC)[C@]2(C)C(c3ccoc3)CC(=O)C12O (some centres undefined) | -3.23% (inactive) | –
11 | CCCn1c(-c2ccc(F)cc2)nc2c(NC3CCN(Cc4ccccc4)C3)nc(C)nc21 (centres undefined) | 7.5% (inactive) | –
12 | CCCCc1nn(-c2ccccc2C(F)(F)F)c(=O)n1Cc1ccc(-c2ccccc2S(=O)(=O)NC(=O)c2sccc2C)cc1 | -6.08% (inactive) | –
13 | COC(=O)C(C(=O)OC)[C@@H](NC=O)c1ccccc1 | 0.907% (inactive) | –
14 | O=C(NCc1ccccn1)c1ccc2nc(-c3ccco3)c(-c3ccco3)nc2c1 | – | 10 µM (active)
15 | CC/C=C\C/C=C\C/C=C\C/C=C\C/C=C\C/C=C\CCC(=O)NC(C)C(=O)O (centres undefined) | -0.719% (inactive) | –
16 | Cn1cc(-c2nc3cnc(N4CCNCC4)nc3n(CCc3ccccc3)c2=O)c2ccccc21 | -2.84% (inactive) | –
17 | O=C(CCC1CCCN(C(=O)Cc2ccc(F)cc2)C1)N1CCN(c2ccccn2)CC1 (centres undefined) | 2.95% (inactive) | –
18 | CN(C(=O)COC(=O)Cc1ccccc1[N+](=O)[O-])C1CCS(=O)(=O)C1 (centres undefined) | 8.91% (inactive) | –
19 | COc1ccc2c3c1OC1CC(O)C=C[C@@]31CCN(C)C2 (some centres undefined) | 16.1% (inactive) | –
20 | Cc1cc(C)c2c(=O)[nH]c(SCC(=O)Nc3ccc(Br)cc3)nc2n1 | 5.12% (inactive) | –
21 | Oc1cc(O)c2c(c1)OC(c1ccc(O)c(O)c1)C(O)C2 (centres undefined) | – | inactive and 3.16 µM (active)
22 | COc1cccc(S(=O)(=O)NCc2ccc(C(=O)NCc3ccccn3)cc2)c1 | 7.86% (inactive) | –
23 | Cc1cc(C)cc(OCC(=O)NC(C)c2ccccc2)c1 (centres undefined) | -52.8% (active) | –
24 | COc1ccccc1CNc1ncnc2ccc(-c3c(C)noc3C)cc12 | -3.18% (inactive) | –
25 | Cc1cc(C)cc(C(=O)NC2C(=O)N3C(C(=O)O)=C(CSc4nnc(C)s4)CSC23)c1 (centres undefined) | 11% (inactive) | –

Row | Structure (SMILES) | activity change, negative = inhibition | Potency
26 | COC(=O)CC1c2ccccc2C(Cc2ccc(OC)cc2)=C(C)N1C(=O)OC (centres undefined) | -8.37% [at 12.4 µM] (inactive) | –
27 | COc1ccc(C(=O)N2CCC3(CC2)CCN(c2ccccn2)CC3)cc1 | 4.46% (inactive) | –
28 | CCCCCCCC/C=C\CCCCCCCC(=O)NCC(=O)O | 4.31% (inactive) | –
29 | COc1ccc(OC)c(NC(=O)N[C@H](Cc2ccccc2)C(=O)NN)c1 | 10.3% (inactive) | –
30 | CC(C)(C)OC(=O)C[C@@H]1C/C=C\C[C@@H](CC(=O)NCCO)C(=O)N[C@H](Cc2c[nH]c3ccccc23)COC1=O | – | 15 µM (active)
31 | CC1(OC(=O)c2ccc(Cl)nc2)C(=O)Cc2cc(-c3ccsc3)ncc2C1=O (centres undefined) | -0.549% [at 12.4 µM] (inactive) | –
32 | O=C(O)CC(C(=O)O)C(CC(=O)O)C(=O)O (centres undefined) | 15.8% (inactive) | –
33 | O=C(c1csnn1)N1CCC[C@@]2(CCN(c3cccc(-c4ccccc4)c3)C2)C1 | 1.07% (inactive) | –
34 | O=C1c2cccc3cccc(c23)C(=O)N1CCCCCc1n[nH]c(=S)o1 | 10.6% (inactive) | –
35 | O=C(O)c1ccc(/C=C2/SC(=S)N(c3cccc(C(F)(F)F)c3)C2=O)cc1 | 20.2% (inactive) | –
36 | C=C(C(C)=O)C(O)c1ccc([N+](=O)[O-])cc1 (centres undefined) | -1.09% (inactive) | –
37 | OC[C@H]1O[C@@H](n2cnc3c(N[C@H]4CC5CCC4C5)ncnc32)[C@H](O)[C@@H]1O (some centres undefined) | 13.8% (inactive) | –
38 | CCOC(=O)C(Cc1ccccc1)NC(=O)CCC(=O)c1ccc(OC)cc1 (centres undefined) | 24.9% (inactive) | –
39 | COC(=O)c1ccc(C(NC(=O)OCc2ccccc2)/C(C)=C/[C@@H](C)C(=O)NCc2cc(C)on2)cc1 (some centres undefined) | 0.278% (inactive) | –
40 | Cc1ccc(N=C2NC(=O)/C(=C/C=C/c3ccco3)S2)cc1C | – | 28.2 µM (active)
41 | CO[C@H]1C=CO[C@@]2(C)Oc3c(C)c(O)c4c(O)c(c(/C=N/N5CCN(C)CC5)c(O)c4c3C2=O)NC(=O)/C(C)=C\C=C[C@H](C)[C@H](O)[C@@H](C)[C@@H](O)[C@@H](C)[C@H](OC(C)=O)[C@@H]1C | -5.53% (inactive) | –
42 | CC(C)CO | 2.7% (inactive) | –
43 | O=C(Nc1nc(-c2ccco2)c(-c2ccco2)s1)c1ccco1 | 11.9% (inactive) | –
44 | COCCNC(=O)Nc1ccc2nc(-c3ccco3)c(-c3ccco3)nc2c1 | – | 6.31 µM (active)
45 | CC[C@H](C)[C@H](NC(=O)[C@H](CCCNC(=N)N)NC(=O)[C@H](CCCNC(=N)N)NC(=O)[C@H](CC(C)C)NC(=O)[C@H](Cc1ccccc1)NC(=O)CNC(=O)CNC(=O)[C@@H](N)Cc1ccc(O)cc1)C(=O)N[C@@H](CCCNC(=N)N)C(=O)N1CCC[C@H]1C(=O)N[C@@H](CCCCN)C(=O)N[C@@H](CC(C)C)C(=O)N[C@@H](CCCCN)C(=O)N[C@@H](Cc1c[nH]c2ccccc12)C(=O)N[C@@H](CC(=O)O)C(=O)N[C@@H](CC(N)=O)C(=O)N[C@@H](CCC(N)=O)C(=O)O | -1.98% (inactive) | –
46 | CC[C@H](C)[C@@H](NC(=O)O[C@@H]1C(=O)c2cc(OC)ccc2O[C@H]1c1cccc(OC)c1)C(=O)OC | -2.71% (inactive) | –
47 | COc1ccc2[nH]c(=S)cc(C)c2c1 | 17.4% (inactive) | –
48 | Cc1cc2nc3c(=O)[nH]c(=O)nc-3n(C[C@H](O)[C@H](O)[C@H](O)CO)c2cc1C | – | inactive
49 | CCOc1ccc(OCC)c(NC(=O)CCS(=O)(=O)c2ccc(C)cc2)c1 | -15.2% (inactive) | –
